# Test results as given in the supplement of paper PMC10121225.
# Structures can show the parent of a compound that is named as a salt.
# Tested on: hN + hpA co-culture (H1 iNGN2 human neurons + human primary astrocytes)
# Assay: presynaptic density (SYNAPSIN1 puncta per MAP2 neurite area), Z-score vs DMSO controls; higher = more presynaptic puncta (synapse-promoting)
# Conditions: 3 µM; 72 h
# 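Further: immunostained co-cultures imaged by high-content microscopy, Z-score per plate against mean and SD of 0.1% DMSO wells, compounds added on differentiation day 18, analysed day 21.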
row,Structure (SMILES),presynaptic density (Z-score)
1,CN[C@@H](C)C(=O)N[C@H](C(=O)N1CCC[C@H]1C(=O)Nc1snnc1-c1ccccc1)C1CCCCC1,-0.107
2,CC(C)c1cc(-c2n[nH]c(=O)n2-c2ccc3c(ccn3C)c2)c(O)cc1O [Ganetespib (STA-9090)],2.03
3,CCCCCCCCCCCC1=C(O)C(=O)C=C(O)C1=O,-0.826
4,COc1cc(N2CCC(N)CC2)ccc1Nc1ncc(Cl)c(-c2c[nH]c3ccccc23)n1,-0.26
5,NC(=O)N1c2ccccc2CC(=O)c2ccccc21,0.372
6,CC(C)(C)NC(=O)[C@H]1CC[C@H]2[C@@H]3CC[C@H]4NC(=O)C=C[C@]4(C)[C@H]3CC[C@]12C [Finasteride],-0.206
7,CS(=O)(=O)c1cccc(CNc2nc(Nc3ccc4c(c3)CCC(=O)N4)ncc2C(F)(F)F)c1,1.04
8,NC(=O)c1ccc(I)c([N+](=O)[O-])c1,-1.09
9,CC[C@H](NC(=O)[C@H](C)NC)C(=O)N1C[C@@H](O)C[C@H]1Cc1c(-c2[nH]c3cc(F)ccc3c2C[C@@H]2C[C@H](O)CN2C(=O)[C@H](CC)NC(=O)[C@H](C)NC)[nH]c2cc(F)ccc12 [Birinapant],0.314
10,CCn1c(=O)c2c(nc(/C=C/c3ccc(OC)c(OC)c3)n2C)n(CC)c1=O [Istradefylline],-0.775
11,CNC(=O)c1ccc(N2C(=S)N(c3ccc(C#N)c(C(F)(F)F)c3)C(=O)C2(C)C)cc1F [Enzalutamide (MDV3100)],0.664
12,CN1C(=O)C(Cc2c[nH]c3ccccc23)NC1=S (stereo not given) [5-(1H-Indol-3-ylmethyl)-3-methyl-2-thioxo-4-imidazolidinone],-0.458
13,CCOC(=O)c1ccc(N2NC(=O)C(=Cc3ccc([N+](=O)[O-])o3)C2=O)cc1,0.0787
14,Cn1cnc2c(F)c(Nc3ccc(Br)cc3Cl)c(C(=O)NOCCO)cc21,0.953
15,COc1ccc(C2CNC(=O)C2)cc1OC1CCCC1 (stereo not given) [Rolipram],-0.353
16,Cc1ccc(NC(=O)C2(c3ccc4c(c3)OC(F)(F)O4)CC2)nc1-c1cccc(C(=O)O)c1 [VX-809 (Lumacaftor)],-0.6
17,Cc1cc([C@@H](C)Nc2ccccc2C(=O)O)c2nc(N3CCOCC3)cc(=O)n2c1,-0.243
18,C[C@H](NCc1ccc(OCc2cccc(F)c2)cc1)C(N)=O [Safinamide Mesylate],-0.055

row,Structure (SMILES),presynaptic density (Z-score)
1,CC(C)N(CCCNC(=O)Nc1ccc(C(C)(C)C)cc1)C[C@H]1O[C@@H](n2cc(Br)c3c(N)ncnc32)[C@H](O)[C@@H]1O,-0.407
2,COc1cc(OC)c(NC(=O)Nc2cc(C)on2)cc1Cl,-0.694
3,CC(C(O)c1ccc(O)cc1)N1CCC(Cc2ccccc2)CC1 (stereo not given) [Ifenprodil Tartrate_Selleck],-0.233
4,Cc1nn(-c2ccccc2)c(C)c1C=NN1CCN(Cc2ccccc2)CC1,-0.2
5,O=C(Nc1cccc(Nc2ncc(Br)c(NCCc3cnc[nH]3)n2)c1)N1CCCC1,-0.439
6,CC#CCn1c(N2CCC[C@@H](N)C2)nc2c1c(=O)n(Cc1nc(C)c3ccccc3n1)c(=O)n2C [Linagliptin],0.688
7,CCOC(=O)NCCCC(=O)NCCc1ccccc1,-0.656
8,COc1ccnc2[nH]cc(C(=O)C(=O)N3CCN(C(=O)c4ccccc4)C[C@H]3C)c12,0.386
9,CC(C)(C)c1cc(NC(=O)Nc2ccc(-c3cn4c(n3)sc3cc(OCCN5CCOCC5)ccc34)cc2)no1 [AC220 (Quizartinib],0.214
10,CC(C)(C)n1nc(-c2ccc(Cl)cc2)c2c(N)ncnc21,0.793
11,O=C(NC(Cc1cc(=O)[nH]c2ccccc12)C(=O)O)c1ccc(Cl)cc1 (stereo not given),-0.611
12,Cc1[nH]c(/C=C2\C(=O)Nc3ccc(S(=O)(=O)N(C)c4cccc(Cl)c4)cc32)c(C)c1C(=O)N1CCN(C)CC1,0.365
13,O=C(/C=C/c1cccc(S(=O)(=O)Nc2ccccc2)c1)NO [Belinostat(PXD101)],2.26
14,CCNC(=O)c1noc(-c2cc(C(C)C)c(O)cc2O)c1-c1ccc(CN2CCOCC2)cc1,3.55
15,Cc1ccccc1C(=O)Nc1ccc(C(=O)N2CCCC(O)c3cc(Cl)ccc32)c(C)c1 (stereo not given) [Tolvaptan],0.77
16,CCCSc1nc(N[C@@H]2C[C@H]2c2ccc(F)c(F)c2)c2nnn([C@@H]3C[C@H](OCCO)[C@@H](O)[C@H]3O)c2n1 [Ticagrelor],-0.848
17,O=C(NOCC1CC1)c1ccc(F)c(F)c1Nc1ccc(I)cc1Cl,-0.102
